Results reported in PubChem BioAssay AID1159580 (chemical genetic matrix, 2015).
Several values for one entry are separate records, joined by “and”; a condition that tells them apart may be missing. Equal entries are not always repeated. Hit rate of the full screen: of about 5,500 compounds, about 2,000 (36%) were called active. Roughly 18% stayed inconclusive and do not appear here. Rule as the data show it: active = normalized growth mostly below about 0.91 (no sharp cut-off); inconclusive = no clear call, values can overlap the other calls; inactive = mostly above about 0.92. The list shows a part of the results.

Assay: chemical genetic growth profiling, strain panel (AID 1159580);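 also: tested at 20 µM; growth read once vehicle control cultures reached saturation at 30 °C; 1 = growth at the plate median or of vehicle wells; lower values mean less growth of the strain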
Details: S. cerevisiae deletion strains, growth OD

Measured: normalized growth

CN1CCN(C(c2ccccc2)c2ccccc2)CC1
inactive: locus YAL013W, strain DEP1, stronger effect = lower value 0.996 | locus YAL021C, strain ccr4, stronger effect = lower value 0.973 | locus YAL026C, strain drs2, stronger effect = lower value 0.988 | locus YAL030W, strain snc1, stronger effect = lower value 0.996 | locus YBL061C, strain skt5, stronger effect = lower value 0.993 | locus YBR009C, strain hhf1, stronger effect = lower value 1.01 | locus YBR021W, strain FUR4, stronger effect = lower value 0.998 | locus YBR023C, strain chs3, stronger effect = lower value 0.985 | locus YBR171W, strain sec66, stronger effect = lower value 0.975 | locus YBR229C, strain ROT2, stronger effect = lower value 1.01 | locus YBR231C, strain swc5, stronger effect = lower value 0.966 | locus YBR279W, strain paf1, stronger effect = lower value 0.995 | locus YCL011C, strain gbp2, stronger effect = lower value 0.998 | locus YCL016C, strain dcc1, stronger effect = lower value 0.973 | locus YCL029C, strain bik1, stronger effect = lower value 0.973 | locus YCL069W, strain vba3, stronger effect = lower value 0.995 | locus YCR088W, strain abp1, stronger effect = lower value 0.983 | locus YDL005C, strain med2, stronger effect = lower value 0.969 | locus YDL035C, strain GPR1, stronger effect = lower value 0.984 | locus YDL040C, strain nat1, stronger effect = lower value 0.98 | locus YDL074C, strain BRE1, stronger effect = lower value 0.993 | locus YDL101C, strain DUN1, stronger effect = lower value 1 | locus YDL134C, strain PPH21, stronger effect = lower value 1.01 | locus YDL185W, strain tfp1, stronger effect = lower value 0.942 | locus YDL192W, strain arf1, stronger effect = lower value 0.971 | locus YDR001C, strain nth1, stronger effect = lower value 1.02 | locus YDR069C, strain doa4, stronger effect = lower value 0.964 | locus YDR101C, strain arx1, stronger effect = lower value 0.988 | locus YDR137W, strain rgp1, stronger effect = lower value 0.994 | locus YDR150W, strain NUM1, stronger effect = lower value 0.989 | locus YDR159W, strain sac3, stronger effect = lower value 0.991 | locus YDR162C, strain NBP2, stronger effect = lower value 1.01 | locus YDR195W, strain ref2 0.958 | locus YDR297W, strain sur2, stronger effect = lower value 0.996 | locus YDR318W, strain mcm21, stronger effect = lower value 0.969 | locus YDR334W, strain swr1, stronger effect = lower value 0.977 | locus YDR335W, strain msn5, stronger effect = lower value 0.994 | locus YDR388W, stronger effect = lower value 0.966 | locus YDR392W, strain spt3, stronger effect = lower value 0.915 | locus YDR502C, strain sam2, stronger effect = lower value 0.978 | locus YEL003W, strain gim4, stronger effect = lower value 0.984 | locus YEL037C, strain rad23, stronger effect = lower value 0.988 | locus YEL061C, strain CIN8 (second series), stronger effect = lower value 0.997 | locus YEL061C, strain CIN8, stronger effect = lower value 0.975 | locus YER015W, strain faa2, stronger effect = lower value 0.979 | locus YER016W, strain bim1, stronger effect = lower value 0.971 | locus YER110C, stronger effect = lower value 0.973 | locus YER111C, strain swi4, stronger effect = lower value 0.983 | locus YER155C, strain BEM2 (second series), stronger effect = lower value 0.932 | locus YER155C, strain BEM2, stronger effect = lower value 1 | locus YER167W, strain BCK2, stronger effect = lower value 0.997 | locus YFR010W, strain ubp6, stronger effect = lower value 0.99 | locus YGL078C, strain dbp3, stronger effect = lower value 0.989 | locus YGL086W, strain mad1, stronger effect = lower value 0.983 | locus YGL167C, strain pmr1, stronger effect = lower value 0.98 | locus YGL173C, strain kem1, stronger effect = lower value 0.979 | locus YGL227W, strain vid30, stronger effect = lower value 0.968 | locus YGL240W, strain doc1, stronger effect = lower value 1.01 | locus YGL248W, strain PDE1, stronger effect = lower value 1 | locus YGL253W, strain hxk2, stronger effect = lower value 0.985 | locus YGR078C, strain PAC10, stronger effect = lower value 0.998 | locus YGR135W, strain pre9, stronger effect = lower value 0.979 | locus YGR229C, strain SMI1, stronger effect = lower value 1.03 | locus YGR252W, strain gcn5, stronger effect = lower value 1.03 | locus YHR013C, strain ard1, stronger effect = lower value 0.902 | locus YHR027C, strain rpn1, stronger effect = lower value 0.985 | locus YHR030C, strain SLT2, stronger effect = lower value 0.995 and 0.998 | locus YHR079C, strain IRE1 (second series), stronger effect = lower value 0.969 | locus YHR079C, strain IRE1, stronger effect = lower value 0.992 | locus YHR094C, strain hxt1, stronger effect = lower value 0.965 | locus YHR129C, strain ARP1, stronger effect = lower value 0.999 | locus YHR142W, strain chs7, stronger effect = lower value 1 | locus YHR200W, strain rpn10, stronger effect = lower value 0.966 | locus YIL066C, strain RNR3, stronger effect = lower value 1 | locus YIL073C, strain SPO22, stronger effect = lower value 0.965 | locus YIL125W, strain kgd1, stronger effect = lower value 0.981 | locus YIR030C, strain dcg1, stronger effect = lower value 0.967 | locus YJL092W, strain hpr5, stronger effect = lower value 0.991 | locus YJL095W, strain BCK1 (second series), stronger effect = lower value 0.993 | locus YJL095W, strain BCK1, stronger effect = lower value 0.966 and 0.998 | locus YJL115W, strain asf1, stronger effect = lower value 0.996 | locus YJL129C, strain trk1, stronger effect = lower value 0.968 | locus YJL134W, strain LCB3, stronger effect = lower value 0.997 | locus YJL154C, strain vps35, stronger effect = lower value 0.999 | locus YJL164C, strain tpk1, stronger effect = lower value 1.02 | locus YJL166W, strain qcr8, stronger effect = lower value 1.01 | locus YJL168C, strain set2, stronger effect = lower value 0.968 | locus YJL187C, strain SWE1 (second series), stronger effect = lower value 0.999 | locus YJL187C, strain SWE1, stronger effect = lower value 0.994 | locus YJR043C, strain POL32, stronger effect = lower value 1.01 | locus YJR066W, strain TOR1, stronger effect = lower value 0.994
